Experimental data from PubChem BioAssay.
Several values for one entry are separate records, joined by “and”; a condition that tells them apart may be missing. Equal values may be shown once. Results filed as inconclusive are left out. Activity calls are given as the source filed them.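 Rule for the calls, unless noted: active = normalized viability below 100% at a tested concentration; inactive = the rest.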

Experiments:
[1] = viability loss in pontine glioma line – cell-based, SU-DIPG-XXV, MIPE5.0, CellTiter-Glo, qHTS, dose response (AID 1347065; cut-off not given, nearly all actives have AC50 up to about 26 µM;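 note: cells exposed to compound for 48 hours before ATP readout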); conditions: CellTiter-Glo ATP luminescence
[2] = growth inhibition of DIPG cells – cell-based, MIPE4.0 library, CellTiter-Glo luminescence, qHTS (AID 1347066; cut-off not given, nearly all actives have AC50 up to about 30 µM;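 note: cells exposed to compound for 48 hours before readout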); conditions: SU-DIPG-VI viability, CellTiter-Glo ATP luminescence
[3] = growth inhibition of DIPG cells – cell-based, MIPE5.0 library, qHTS (AID 1347068; cut-off not given, nearly all actives have IC50 up to about 30 µM;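 for IC50: cells exposed to compound for 48 hours before viability readout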); conditions: SU-DIPG-XXV viability
[4] = viability loss with induced miR-34 in A549 – imaging, A549 dox-inducible miR-34, nuclei and caspase counts, primary screen (AID 1347080;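 active = compounds whose cell count with miR-34 switched on is under 0.7 times the count with it off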); conditions: A549 miR-34 inducible, Hoechst nuclei count, 48 h
[5] = compounds altering HSF1 focus formation in cells – imaging, Selleck Cancer Library (AID 1347162; in the data active = plate-normalised HSF1 focus index below about 0.46); conditions: human cells, HSF1 nuclear foci imaging, at 10 µM; SSMD: measured here: HSF1 foci SSMD mean; cell count: measured here: cell number; plate-normalised HSF1 focus index: stronger effect = lower value
[6] = MELAS cybrid and Rieske KO viability enhancers – cell-based, MELAS cybrids, Rieske KO mouse fibroblasts, CellTiter-Glo, primary screen (AID 1508586;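 active = mean z-score across replicates of 1.96 or higher in either the MELAS or the Rieske mutant cell line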;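 note: z relative to plate mean and SD of compound and empty wells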); conditions: low glucose
[7] = drug combination growth inhibition, ovarian cancer – cell-based, oncology-focused library, rucaparib conditional, profiling panel (AID 1508598); conditions: patient-derived ovarian cancer cells, CellTiter-Glo viability, 144 h, stronger effect = lower value
[8] = JHH-DIPG-1 glioma cell viability, MIPE5.0 library, CellTiter-Glo luminescence, qHTS (AID 1347067; cut-off not given, nearly all actives have AC50 up to about 26 µM;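 note: cells exposed to compound for 48 hours before readout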); conditions: JHH-DIPG-1 glioma viability, CellTiter-Glo ATP luminescence
[9] = stronger effect = lower value, cell number ratio, induced over uninduced
[10] = measured here: relative caspase fold change +Dox/-Dox
[11] = measured here: total cells with miR-34 induction, stronger effect = lower value
[12] = measured here: total cells without miR-34 induction
[13] = MELAS cybrid survival, CellTiter-Glo 48 h, stronger effect = higher value
[14] = Rieske KO mouse fibroblast survival, CellTiter-Glo 72 h
[15] = at 0.000305 µM, OCI-C5x cells, with rucaparib 10 µM, 100% = cells with rucaparib alone
[16] = at 0.000305 µM, OCI-C5x cells, without rucaparib
[17] = at 0.000305 µM, OCI-P5x cells, with rucaparib 20 µM, 100% = cells with rucaparib alone
[18] = at 0.000305 µM, OCI-P5x cells, without rucaparib
[19] = at 0.00122 µM, OCI-C5x cells, with rucaparib 10 µM, 100% = cells with rucaparib alone
[20] = at 0.00122 µM, OCI-C5x cells, without rucaparib
[21] = at 0.00122 µM, OCI-P5x cells, with rucaparib 20 µM, 100% = cells with rucaparib alone
[22] = at 0.00122 µM, OCI-P5x cells, without rucaparib
[23] = at 0.00488 µM, OCI-C5x cells, with rucaparib 10 µM, 100% = cells with rucaparib alone
[24] = at 0.00488 µM, OCI-C5x cells, without rucaparib
[25] = at 0.00488 µM, OCI-P5x cells, with rucaparib 20 µM, 100% = cells with rucaparib alone
[26] = at 0.00488 µM, OCI-P5x cells, without rucaparib
[27] = at 0.0195 µM, OCI-C5x cells, with rucaparib 10 µM, 100% = cells with rucaparib alone
[28] = at 0.0195 µM, OCI-C5x cells, without rucaparib
[29] = at 0.0195 µM, OCI-P5x cells, with rucaparib 20 µM, 100% = cells with rucaparib alone
[30] = at 0.0195 µM, OCI-P5x cells, without rucaparib
[31] = at 0.0781 µM, OCI-C5x cells, with rucaparib 10 µM, 100% = cells with rucaparib alone
[32] = at 0.0781 µM, OCI-C5x cells, without rucaparib
[33] = at 0.0781 µM, OCI-P5x cells, with rucaparib 20 µM, 100% = cells with rucaparib alone
[34] = at 0.0781 µM, OCI-P5x cells, without rucaparib
[35] = at 0.313 µM, OCI-C5x cells, with rucaparib 10 µM, 100% = cells with rucaparib alone
[36] = at 0.313 µM, OCI-C5x cells, without rucaparib
[37] = at 0.313 µM, OCI-P5x cells, with rucaparib 20 µM, 100% = cells with rucaparib alone
[38] = at 0.313 µM, OCI-P5x cells, without rucaparib
[39] = at 1.25 µM, OCI-C5x cells, with rucaparib 10 µM, 100% = cells with rucaparib alone
[40] = at 1.25 µM, OCI-C5x cells, without rucaparib
[41] = at 1.25 µM, OCI-P5x cells, with rucaparib 20 µM, 100% = cells with rucaparib alone
[42] = at 1.25 µM, OCI-P5x cells, without rucaparib
[43] = at 5 µM, OCI-C5x cells, with rucaparib 10 µM, 100% = cells with rucaparib alone
[44] = at 5 µM, OCI-C5x cells, without rucaparib
[45] = at 5 µM, OCI-P5x cells, with rucaparib 20 µM, 100% = cells with rucaparib alone
[46] = at 5 µM, OCI-P5x cells, without rucaparib

O=NN(CCCl)C(=O)NC1CCCCC1
active: viability [7, 17] 87.5% | viability [7, 21] 100% | viability [7, 25] 94.7% | viability [7, 29] 97.1% | viability [7, 33] 97.7% | viability [7, 41] 90.9% | viability [7, 45] 97.4%
6620: cell count [5]
8750 and 8760: cell count [4, 12]
inactive: outcome [1] | outcome [2] | outcome [3] | fold change [4, 9] 0.819 and 0.861 | plate-normalised HSF1 focus index [5] 1.01 | z-score [6, 13] -0.38 and -0.0882 | viability [7, 15] 106% | viability [7, 16] 116% | viability [7, 18] 105% | viability [7, 19] 106% | viability [7, 20] 123% | viability [7, 22] 107% | viability [7, 23] 107% | viability [7, 24] 120% | viability [7, 26] 109% | viability [7, 27] 121% | viability [7, 28] 122% | viability [7, 30] 116% | viability [7, 31] 107% | viability [7, 32] 121% | viability [7, 34] 112% | viability [7, 35] 113% | viability [7, 36] 119% | viability [7, 37] 103% | viability [7, 38] 119% | viability [7, 39] 115% | viability [7, 40] 125% | viability [7, 42] 108% | viability [7, 43] 118% | viability [7, 44] 124% | viability [7, 46] 125%
0.27: SSMD [5]
1.64 and 1.87: fold change [4, 10]
0.628 and -0.815: z-score [6, 14]
7170 and 7550: cell count [4, 11]

Nc1nc(=S)c2[nH]cnc2[nH]1
0.96: fold change [4, 10]
1580: cell count [4, 12]
active: AC50 [1] 1480 nM | AC50 [8] 1050 nM | IC50 [3] 4170 nM
1820: cell count [4, 11]
inactive: fold change [4, 9] 1.16

Cc1nc2ccc(CN(C)c3ccc(C(=O)N[C@@H](CCC(=O)O)C(=O)O)s3)cc2c(=O)[nH]1
-1.02: z-score [6, 14]
inactive: outcome [1] | outcome [2] | outcome [8] | outcome [3] | z-score [6, 13] -0.789 | viability [7, 15] 114% | viability [7, 17] 107% | viability [7, 18] 104% | viability [7, 19] 115% | viability [7, 21] 108% | viability [7, 22] 106% | viability [7, 25] 114% | viability [7, 26] 109% | viability [7, 29] 116% | viability [7, 30] 110% | viability [7, 33] 118% | viability [7, 34] 111% | viability [7, 37] 119% | viability [7, 38] 111% | viability [7, 41] 111% | viability [7, 42] 116% | viability [7, 45] 124% | viability [7, 46] 113%
active: viability [7, 16] 92.6% | viability [7, 20] 84.6% | viability [7, 23] 72.8% | viability [7, 24] 55.7% | viability [7, 27] 19.2% | viability [7, 28] 17.1% | viability [7, 31] 16.3% | viability [7, 32] 17.6% | viability [7, 35] 15.6% | viability [7, 36] 19.3% | viability [7, 39] 14.5% | viability [7, 40] 17.5% | viability [7, 43] 16.1% | viability [7, 44] 19.3%
